Screening results: PubChem BioAssay, several laboratories
Rv3671c protease – Rv3671c serine protease inhibitors, primary screen, biochemical, fluorescence polarization, M. tuberculosis H37Rv. P9WHR9. inhibition, % at 5.96 µM. actives 0.048% (n = 320,000); in the data active = inhibition above about 38%;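 note: extracellular domain of Rv3671c used as enzyme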
Mtb FBA inh – Mtb FBA enzyme inhibitors, primary screen, biochemical, fluorescence, strain H37Rv; inhibition, % at 1 µM; purified M. tuberculosis FBA, fluorescence read-out; actives 2.3% (n = 360,000); Fructose-bisphosphate aldolase (Mycobacterium tuberculosis (strain ATCC 25618 / H37Rv)), …; in the data active = inhibition above about 27%
RecA splice inh – Mtb RecA intein splicing inhibitors, primary screen, biochemical, fluorescence, HTS; inhibition, % (concentration not given with the values); actives 0.75% (n = 290,000); cell-free RecA intein splicing; in the data active = inhibition above about 30%; inconclusive = no clear call, values can overlap the other calls
Mtb bLac sens – beta-lactam sensitization of Mtb H37Rv, H37Rv | M. tuberculosis H37Rv growth with meropenem, percent inhibition | inhibition, % at 25 µM | actives 0.27% (n = 330,000);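 note: growth measured after seven days incubation then overnight dye step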
GDH-TPI counter – GDH-TPI coupling enzyme inhibitors, primary screen, artefact control for M. tuberculosis FBA inhibitor project, biochemical, absorbance, full deck | GDH-TPI coupled enzyme counterscreen, NADH absorbance | inhibition, % at 4.8 µM | actives 1.2% (n = 360,000) | AID 588335, 2011; in the data active = inhibition above about 30%
UGM FP inh – M. tuberculosis UGM enzyme inhibitors, primary screen, biochemical, fluorescence polarization, single point | purified UGM, fluorescence polarization probe displacement | inhibition, % at 10 µM | actives 0.06% (n = 320,000) | AID 504406, 2011; in the data active = inhibition above about 10%, passing the limit was not always enough; inconclusive = no clear call, values can overlap the other calls
Target sequence (P9WIQ1 whole entry, looked up): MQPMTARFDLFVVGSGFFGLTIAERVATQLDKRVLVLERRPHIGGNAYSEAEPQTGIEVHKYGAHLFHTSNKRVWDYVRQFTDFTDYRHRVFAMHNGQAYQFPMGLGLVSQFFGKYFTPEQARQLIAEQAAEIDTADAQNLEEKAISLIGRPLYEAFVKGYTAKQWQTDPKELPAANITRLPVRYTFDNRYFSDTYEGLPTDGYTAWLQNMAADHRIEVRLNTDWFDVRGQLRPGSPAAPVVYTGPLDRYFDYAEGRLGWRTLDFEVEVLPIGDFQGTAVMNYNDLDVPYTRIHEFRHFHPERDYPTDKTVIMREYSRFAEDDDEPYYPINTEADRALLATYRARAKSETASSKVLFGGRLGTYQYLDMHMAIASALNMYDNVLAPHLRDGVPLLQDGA
GFP chromo cs – counter-screen: blocks GFP chromophore formation, dose response, counter-screen, biochemical, fluorescence, homogeneous; shares compounds with RecA splice inh; cell-free GFP chromophore formation; EC50, µM; actives 83% (n = 2,100)
A number is an active result; . = inactive; ? = inconclusive; / = no result shown. Hits are enriched below; roughly 4% of the tested compounds scored in any of these assays. Unless noted, the rule behind the calls is not given here.

SMILES	Rv3671c protease	Mtb FBA inh	RecA splice inh	Mtb bLac sens	GDH-TPI counter	UGM FP inh	GFP chromo cs
O=C(OCc1nnc(-c2ccc([N+](=O)[O-])cc2)o1)c1ccc(F)c(S(=O)(=O)N2CCOCC2)c1	/	.	/	/	.	/	/
Cc1ccc(-c2cc(-c3ccccc3)[nH]c(=S)c2C#N)cc1	.	.	.	.	.	.	/
CCN1C(=O)[C@H]2[C@@H](c3ccc(OC)cc3)N[C@]3(CCCN(Cc4ccc(C)cc4)C3=O)[C@H]2C1=O	/	.	/	/	.	/	/
C/C(CC(=O)Nc1ccccn1)=N\NC(=O)C(=O)Nc1ccccc1C	.	.	.	.	.	.	/
CC(C)=CCC1=C(OCC(=O)O)C(=O)c2ccccc2C1=O	.	.	63	.	.	.	12
COc1cccc(-c2[nH]nc3c2C(c2ccc(C)o2)C(C#N)=C(N)O3)c1 (stereo unspecified)	.	/	78	.	/	.	17
Cc1ccc(S(=O)(=O)Nc2nc3ccccc3nc2NCC2CCCO2)cc1 (stereo unspecified)	.	.	.	.	.	.	/
COC(=O)C[C@]1(C(=O)OC)CN(C#N)N(c2ccc(Cl)cc2)C12c1ccccc1-c1ccccc12	.	.	74	.	.	.	4.7
O=[N+]([O-])c1cc(O)c2ncccc2c1	.	/	37	.	/	.	12
COc1cc(/C=N/NC(=S)Nc2cccc(Cl)c2C)ccc1OCC(=O)N1CC(C)OC(C)C1 (stereo unspecified)	.	.	55	.	33	.	37
CCCCCCCCCCCCCCCC[N+](C)(C)CC	.	.	43.6	.	.	.	17.1
O=[N+]([O-])c1ccc(N2CCCC(C(F)(F)F)C2)c2ccncc12 (stereo unspecified)	.	.	32.9	.	.	.	.
O=C1c2ccccc2-c2onc3ccc(Oc4ccccc4)c1c23	.	.	86.2	.	.	.	0.811
O=C(CSc1nc2ccccc2c(=O)n1CCCN1CCOCC1)c1c[nH]c2ccccc12	.	.	.	.	.	.	/
O=C(CSCc1ccc([N+](=O)[O-])cc1)N/N=C/c1cccnc1	.	.	38	.	.	.	.
COc1cc(/C=C2/C(=O)N(c3cccc(Br)c3)N=C2C)cc(OC)c1O	.	.	86.5	.	.	.	4.28
O=C1C(Cl)=C(N2CCOCC2)C(=O)N1c1ccccc1F	.	.	/	.	.	.	7.2
COc1cc2c(cc1OC)-c1c(OC)c(OC)cc3c1[C@H](C2)N(C)CC3	.	.	34	.	.	.	22
N#Cc1c(C#N)c(O)c2ccccc2c1O	.	.	84	.	.	.	2.4
Nc1nc(-c2ccc(Cl)cc2)c(S(=O)(=O)c2ccccc2)s1	.	.	.	.	.	.	/
Cc1nn(Cc2ccccc2)c2c1C(c1ccc(Cl)cc1)C(C#N)=C(N)O2 (stereo unspecified)	.	.	60	.	.	.	16
CC1(C(=O)Nc2cccc(C(F)(F)F)c2)Cc2c(-c3ccc4c(c3)OCO4)ccnc2O1 (stereo unspecified)	/	.	/	/	.	/	/
CCc1ccc(OCC(=O)N/N=C2\CC(=O)c3ccccc32)cc1	.	.	53	.	.	.	8.8
CCC(=O)Nc1c(C)nn(C(=O)CC)c1C	.	.	57	.	.	.	.
Fc1ccc(Nc2nc(NCc3ccco3)c3ccccc3n2)cc1	.	.	48.8	.	.	.	18.3
SMILES	Rv3671c protease	Mtb FBA inh	RecA splice inh	Mtb bLac sens	GDH-TPI counter	UGM FP inh	GFP chromo cs
CC1(C(=O)NS(=O)(=O)c2ccc3c(c2)CCO3)CCN1C(=O)CCC1CCCC1 (stereo unspecified)	/	.	/	/	.	/	/
COc1ccc(C(=O)N2CCOCC2c2cc(C(=O)NCc3ccccc3)no2)cc1 (stereo unspecified)	/	.	/	/	.	/	/
Cc1[nH][nH]c(=O)c1C(c1cc2c(cc1Br)OCO2)c1c(C)[nH][nH]c1=O	.	.	95	.	.	.	0.72
CCCCCCCCCCCCCCCC[N+](C)(C)C	.	.	35.5	.	.	.	22.6
O=C(Oc1ccccc1C(=O)Nc1ccccc1)c1ccccc1Br	.	.	54.2	.	.	.	35.9
O=c1ccc(-c2nc3cc(Cl)ccc3n2Cc2ccccc2)c[nH]1	.	.	.	.	.	.	/
O=C(COc1ccc2c3c(c(=O)oc2c1)CCCC3)N1C[C@H]2C[C@@H](C1)c1cccc(=O)n1C2	.	.	.	.	.	.	/
Cc1ccc2nc(-c3ccc(NC(=O)COC(=O)c4ccc(Br)o4)cc3)sc2c1	.	.	/	.	.	.	/
O=c1cc(-c2ccc(Br)cc2)[nH][nH]1	.	.	97.2	.	.	.	3.72
Nc1ccc(O)cc1	.	/	80.8	.	/	.	31.4
CN1C(=O)/C(=N\OC(=O)c2cccc3ccccc23)c2ccccc21	.	.	38	.	.	.	32
COc1ccc(OC(=O)OCc2ccccc2)cc1	/	.	/	/	.	/	/
Cc1[nH]c(C)c(S(=O)(=O)N2CCN(c3ccccc3F)CC2)c1C(=O)N1CCCC1	.	.	.	.	.	.	/
NC(=O)c1c(-c2cccs2)csc1N	.	/	66.6	.	/	.	12.9
CC(OC(=O)c1ccc(C(C)(C)C)cc1)C(=O)NC1CCCCC1C (stereo unspecified)	.	.	.	.	.	.	/
Cc1ccc(C(=O)C2C(c3ccc(-c4ccccc4[N+](=O)[O-])o3)NC(=O)NC2(O)C(F)(F)F)cc1 (stereo unspecified)	.	.	83.1	.	.	.	22
COC(=O)c1sc2nc(N)c(C#N)cc2c1N	.	.	.	.	.	.	/
Cc1cc(C)nc(N2N=C(c3ccccc3)CC2=O)n1	.	.	/	.	.	.	/
COc1ccc(-c2ccc(-c3noc(-c4ccccc4C)n3)c(OC)n2)cc1	.	.	.	.	.	.	/
COc1cc(Cc2nccc3cc(OC)c(OC)cc23)c(NC(C)=O)cc1OC	.	.	.	.	.	.	/
CCOc1ccc(NCCC(O)c2ccc(F)cc2)cc1 (stereo unspecified)	.	.	.	.	.	.	/
C/C(CC(=O)Nc1ccc2c(c1)OCCO2)=N\NC(=O)COc1ccc(C)cc1Br	.	.	.	.	.	.	/
COc1ccc2ccc3c(c2c1)N=C[C@]1(O3)N(C)c2ccccc2C1(C)C	.	.	89	.	.	.	12
Cc1nnc(Sc2nc3ccccc3o2)c2ccccc12	.	.	50	.	.	.	28
